Laboratory results as given in the supplement of paper PMC11006884.
The full data set covers some 6,500 targets. This sample favours those with a hit. About 2% of all pairs of compound and target were hits.

What follows are targets tested with COC(=O)C#Cc1ccccc1 [methyl 3-phenylpropiolate] (assay: log2 ratio of iodoacetamide-alkyne labeling of the cysteine site, DMSO over compound (competition); higher = stronger covalent engagement of the cysteine by the compound, active = 1 or more). Settings: 500 µM; treatment time 1 h; system: HEK293T cell lysate.
Outline: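 Electrophile (500 µM) or vehicle was added to HEK293T lysate (2 mg/mL) for 1 h at ambient temperature before iodoacetamide alkyne labelling (1 h) and click coupling to sCIP-TMT reagents. After pooling, overnight trypsin digestion at 37 °C, streptavidin enrichment and acid elution, peptides were measured by Orbitrap Eclipse LC-MS/MS with FAIMS and quantified in FragPipe. Each cysteine's log2 competition ratio compares mean control-channel with mean compound-channel reporter intensity, control over compound. Data came from duplicate channels across three replicates, excluding cysteines quantified in only one replicate.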

Chain of UniProt Q14781 (Q14781 whole entry, looked up): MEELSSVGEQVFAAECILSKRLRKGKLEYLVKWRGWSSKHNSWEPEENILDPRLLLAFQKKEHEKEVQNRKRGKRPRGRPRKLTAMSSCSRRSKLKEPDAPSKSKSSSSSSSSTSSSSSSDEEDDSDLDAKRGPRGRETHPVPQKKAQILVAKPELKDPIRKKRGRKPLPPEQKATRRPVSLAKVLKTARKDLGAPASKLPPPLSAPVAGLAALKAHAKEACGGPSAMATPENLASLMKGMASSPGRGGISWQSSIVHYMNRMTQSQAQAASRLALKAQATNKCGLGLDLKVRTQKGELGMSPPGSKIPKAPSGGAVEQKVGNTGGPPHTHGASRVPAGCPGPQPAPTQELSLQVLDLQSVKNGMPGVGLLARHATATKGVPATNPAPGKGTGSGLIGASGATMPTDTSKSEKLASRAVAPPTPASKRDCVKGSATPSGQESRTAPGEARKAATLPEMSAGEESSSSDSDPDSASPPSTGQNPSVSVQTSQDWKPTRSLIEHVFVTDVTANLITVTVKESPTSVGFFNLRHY
Chain of UniProt Q00765 (Q00765 whole entry): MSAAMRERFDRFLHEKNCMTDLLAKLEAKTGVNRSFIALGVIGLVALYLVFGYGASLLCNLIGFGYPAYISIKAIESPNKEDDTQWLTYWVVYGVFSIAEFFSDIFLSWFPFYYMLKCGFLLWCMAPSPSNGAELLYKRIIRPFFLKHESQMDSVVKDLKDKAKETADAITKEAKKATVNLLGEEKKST
Chain of UniProt P56192 (P56192 whole entry, looked up): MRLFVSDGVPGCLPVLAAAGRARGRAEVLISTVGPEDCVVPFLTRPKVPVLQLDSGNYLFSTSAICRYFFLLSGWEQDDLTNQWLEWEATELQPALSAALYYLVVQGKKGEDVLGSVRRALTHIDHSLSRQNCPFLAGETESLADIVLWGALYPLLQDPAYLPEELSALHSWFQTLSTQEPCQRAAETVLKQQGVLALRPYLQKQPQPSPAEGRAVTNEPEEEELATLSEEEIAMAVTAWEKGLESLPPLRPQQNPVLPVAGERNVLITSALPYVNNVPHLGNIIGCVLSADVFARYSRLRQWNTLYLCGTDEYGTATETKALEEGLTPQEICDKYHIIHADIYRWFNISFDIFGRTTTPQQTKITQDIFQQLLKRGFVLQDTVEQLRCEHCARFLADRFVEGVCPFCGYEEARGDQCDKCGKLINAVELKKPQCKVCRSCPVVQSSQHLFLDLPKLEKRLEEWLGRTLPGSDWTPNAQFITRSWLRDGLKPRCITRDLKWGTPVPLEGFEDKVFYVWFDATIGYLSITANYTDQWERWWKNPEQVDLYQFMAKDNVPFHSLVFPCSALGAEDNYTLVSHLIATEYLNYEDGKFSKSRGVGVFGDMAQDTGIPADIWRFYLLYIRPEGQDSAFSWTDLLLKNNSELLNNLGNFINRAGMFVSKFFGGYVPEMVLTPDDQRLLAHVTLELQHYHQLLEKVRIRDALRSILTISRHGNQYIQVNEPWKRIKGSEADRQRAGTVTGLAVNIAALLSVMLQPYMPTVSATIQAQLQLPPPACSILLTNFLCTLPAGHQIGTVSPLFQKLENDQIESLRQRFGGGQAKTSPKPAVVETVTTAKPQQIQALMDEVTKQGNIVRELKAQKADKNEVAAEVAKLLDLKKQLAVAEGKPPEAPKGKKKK
Chain of UniProt Q13057 (Q13057 whole entry, looked up): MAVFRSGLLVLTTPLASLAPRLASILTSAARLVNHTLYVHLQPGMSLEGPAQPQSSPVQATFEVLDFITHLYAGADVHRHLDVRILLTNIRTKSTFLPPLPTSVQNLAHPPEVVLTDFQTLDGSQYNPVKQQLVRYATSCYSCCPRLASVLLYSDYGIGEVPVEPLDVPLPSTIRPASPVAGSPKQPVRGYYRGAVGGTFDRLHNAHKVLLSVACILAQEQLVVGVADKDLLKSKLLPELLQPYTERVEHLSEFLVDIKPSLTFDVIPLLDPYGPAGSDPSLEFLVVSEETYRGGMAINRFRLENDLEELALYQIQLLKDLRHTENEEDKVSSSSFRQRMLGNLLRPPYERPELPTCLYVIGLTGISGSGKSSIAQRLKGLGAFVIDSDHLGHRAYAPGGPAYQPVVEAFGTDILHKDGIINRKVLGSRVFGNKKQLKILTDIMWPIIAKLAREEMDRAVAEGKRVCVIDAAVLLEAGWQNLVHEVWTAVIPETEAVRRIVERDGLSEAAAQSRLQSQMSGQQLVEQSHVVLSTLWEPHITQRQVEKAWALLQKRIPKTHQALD
Chain of UniProt Q15417 (Q15417 whole entry, looked up): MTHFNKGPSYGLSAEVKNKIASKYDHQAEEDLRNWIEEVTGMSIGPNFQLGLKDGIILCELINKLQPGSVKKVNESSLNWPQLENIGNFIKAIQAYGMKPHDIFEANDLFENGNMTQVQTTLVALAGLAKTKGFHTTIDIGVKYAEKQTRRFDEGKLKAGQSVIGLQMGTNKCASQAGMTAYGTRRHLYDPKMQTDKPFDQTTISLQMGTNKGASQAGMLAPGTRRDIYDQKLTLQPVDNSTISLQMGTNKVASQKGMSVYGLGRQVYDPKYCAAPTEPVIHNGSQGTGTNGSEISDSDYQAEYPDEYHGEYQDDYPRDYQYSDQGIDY
Chain of UniProt Q13190 (Q13190 whole entry): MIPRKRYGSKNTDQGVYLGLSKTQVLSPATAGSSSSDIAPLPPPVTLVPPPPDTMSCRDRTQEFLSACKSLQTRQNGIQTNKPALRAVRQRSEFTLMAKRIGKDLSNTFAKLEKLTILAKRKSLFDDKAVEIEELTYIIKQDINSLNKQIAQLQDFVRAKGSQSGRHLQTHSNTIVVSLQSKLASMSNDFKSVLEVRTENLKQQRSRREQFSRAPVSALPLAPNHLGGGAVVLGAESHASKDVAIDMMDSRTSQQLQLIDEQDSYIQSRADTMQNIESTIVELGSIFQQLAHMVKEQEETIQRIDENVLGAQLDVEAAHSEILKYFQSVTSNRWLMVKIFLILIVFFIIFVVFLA
Chain of UniProt P85037 (P85037 whole entry, looked up): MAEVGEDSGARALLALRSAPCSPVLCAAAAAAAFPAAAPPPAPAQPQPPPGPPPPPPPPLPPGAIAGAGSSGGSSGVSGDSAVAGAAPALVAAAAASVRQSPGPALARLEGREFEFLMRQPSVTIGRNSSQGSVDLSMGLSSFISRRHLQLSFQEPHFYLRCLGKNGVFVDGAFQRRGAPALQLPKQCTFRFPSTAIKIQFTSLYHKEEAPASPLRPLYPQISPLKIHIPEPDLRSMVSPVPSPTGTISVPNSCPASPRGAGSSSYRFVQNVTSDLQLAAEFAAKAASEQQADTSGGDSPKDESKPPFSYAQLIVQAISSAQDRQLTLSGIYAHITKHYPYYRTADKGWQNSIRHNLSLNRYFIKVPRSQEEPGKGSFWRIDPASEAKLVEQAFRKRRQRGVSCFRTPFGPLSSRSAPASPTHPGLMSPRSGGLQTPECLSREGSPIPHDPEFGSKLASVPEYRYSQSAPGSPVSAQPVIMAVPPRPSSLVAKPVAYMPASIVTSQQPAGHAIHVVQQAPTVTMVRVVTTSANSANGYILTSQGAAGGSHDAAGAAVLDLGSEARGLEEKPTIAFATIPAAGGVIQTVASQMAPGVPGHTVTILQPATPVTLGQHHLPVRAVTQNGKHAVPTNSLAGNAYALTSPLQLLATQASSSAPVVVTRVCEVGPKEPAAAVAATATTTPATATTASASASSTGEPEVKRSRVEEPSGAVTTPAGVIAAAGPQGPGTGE
Chain of UniProt Q08379 (Q08379 whole entry): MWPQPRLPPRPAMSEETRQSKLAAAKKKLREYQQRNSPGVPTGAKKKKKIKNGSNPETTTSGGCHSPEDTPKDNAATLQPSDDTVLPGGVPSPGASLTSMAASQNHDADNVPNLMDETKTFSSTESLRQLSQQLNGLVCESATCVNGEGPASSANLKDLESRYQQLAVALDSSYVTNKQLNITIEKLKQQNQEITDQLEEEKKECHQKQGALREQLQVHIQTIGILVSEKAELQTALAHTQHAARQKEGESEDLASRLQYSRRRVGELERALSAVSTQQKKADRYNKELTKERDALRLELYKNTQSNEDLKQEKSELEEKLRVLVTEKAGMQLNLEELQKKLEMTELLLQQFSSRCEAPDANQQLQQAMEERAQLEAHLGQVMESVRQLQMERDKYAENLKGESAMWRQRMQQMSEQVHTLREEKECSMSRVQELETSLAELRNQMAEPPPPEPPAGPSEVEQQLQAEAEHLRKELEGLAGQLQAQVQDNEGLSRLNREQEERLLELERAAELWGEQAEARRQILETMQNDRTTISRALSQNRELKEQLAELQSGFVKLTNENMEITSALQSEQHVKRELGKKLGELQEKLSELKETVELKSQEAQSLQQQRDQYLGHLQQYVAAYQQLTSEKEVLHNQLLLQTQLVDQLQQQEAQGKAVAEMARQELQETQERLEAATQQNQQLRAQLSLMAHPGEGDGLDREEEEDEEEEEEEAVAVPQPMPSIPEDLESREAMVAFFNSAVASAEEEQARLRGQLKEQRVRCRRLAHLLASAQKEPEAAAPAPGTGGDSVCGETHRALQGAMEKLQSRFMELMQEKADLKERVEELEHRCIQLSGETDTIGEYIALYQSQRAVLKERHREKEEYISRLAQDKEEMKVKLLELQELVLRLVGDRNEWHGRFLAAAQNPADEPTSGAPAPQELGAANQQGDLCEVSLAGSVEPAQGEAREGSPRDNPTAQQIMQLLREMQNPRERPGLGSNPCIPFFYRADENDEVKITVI
Chain of UniProt Q2TAA2 (Q2TAA2 whole entry, looked up): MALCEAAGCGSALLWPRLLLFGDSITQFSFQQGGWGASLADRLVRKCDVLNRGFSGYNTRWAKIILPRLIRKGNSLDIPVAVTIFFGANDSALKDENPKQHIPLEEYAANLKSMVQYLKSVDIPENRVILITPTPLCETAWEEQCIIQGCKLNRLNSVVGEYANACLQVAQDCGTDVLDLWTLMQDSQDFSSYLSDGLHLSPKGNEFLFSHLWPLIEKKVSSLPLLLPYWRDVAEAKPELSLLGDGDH

Target | log2 ratio of iodoacetamide-alkyne labeling
NUP107 C78 (UniProt P57740) | 0.705 (inactive)
PITRM1 C313 (UniProt Q5JRX3) | 0.195 (inactive)
MARS C38 (UniProt P56192) | 0.14 (inactive)
MCM6 C242 (UniProt Q14566) | 0.192 (inactive)
GOLGA2 C794 (UniProt Q08379) | 1.07 (active)
IAH1 C4 (UniProt Q2TAA2) | 2.43 (active)
TARBP1 C483 (UniProt Q13395) | 1.21 (active)
REEP5 C18 (UniProt Q00765) | 0.482 (inactive)
COPB1 C248 (UniProt P53618) | -0.00654 (inactive)
GABPA C338 (UniProt Q06546) | 0.308 (inactive)
GANAB C423 (UniProt Q14697) | 0.019 (inactive)
PPP5C C11 (UniProt P53041) | 0.16 (inactive)
UniProt P62258_C97 | -0.063 (inactive)
UniProt Q02930_C69 | 1.09 (active)
EXOSC9 C9 (UniProt Q06265) | 0.307 (inactive)
UniProt Q13155_C23 | 1.24 (active)
R3HDM1 C304 (UniProt Q15032) | 0.1 (inactive)
SPTAN1 C1930 (UniProt Q13813) | 0.167 (inactive)

Target | log2 ratio of iodoacetamide-alkyne labeling
CAP1 C93 (UniProt Q01518) | 0.152 (inactive)
UniProt Q15042_C873 | 0.165 (inactive)
EFTUD2 C144 (UniProt Q15029) | 0.297 (inactive)
COASY C144 (UniProt Q13057) | 1.16 (active)
FLYWCH1 C173 (UniProt Q4VC44) | -0.0462 (inactive)
UniProt P62330_C155 | 0.452 (inactive)
FOXK1 C254 (UniProt P85037) | 1.18 (active)
OGDH C802 (UniProt Q02218) | -0.0839 (inactive)
STX5 C68 (UniProt Q13190) | 0.4 (inactive)
UniProt P60842_C134 | 0.0481 (inactive)
NUBP1 C31 (UniProt P53384) | 0.626 (inactive)
LMNB2 C212 (UniProt Q03252) | 0.214 (inactive)
CBX2 C340 (UniProt Q14781) | 0.654 (inactive)
KIF14 C442 (UniProt Q15058) | 0.0677 (inactive)
TCOF1 C1298 (UniProt Q13428) | 0.666 (inactive)
CNN3 C173 (UniProt Q15417) | 1.01 (active)
PITRM1 C780 (UniProt Q5JRX3) | 0.31 (inactive)
FHL3 C150 (UniProt Q13643) | 0.146 (inactive)
